Experimental data as given in PubChem BioAssay (NCI).
“And” between values parts separate entries of the source, which are not always exact repeats. Equal values may be shown once. About 83,000 compounds went through this panel and 20% of them were active in at least one assay; those are over-represented in the sample as a whole.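 Single-concentration screen, 48 h exposure, 96-well plates. Endpoint: percent growth. Below 10 = active.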 The source made the active and inactive calls.

tested on: HL-60(TB) leukemia; test: NCI-60 one-dose screen, 48 h (100 = growth as untreated, 0 = no growth, -100 = all killed); conditions: 10 µM unless noted

SMILES | growth
Oc1c(Cl)cc(Cl)cc1Sc1cc(Cl)cc(Cl)c1O | 28% (inactive) and -16.5% (active) and 52.9% (inactive)
O=C1c2cc3c(cc2-c2c1c1cc(Cl)c(Cl)cc1c(=O)n2C[C@H](O)CO)OCO3 | -22.6% (active)
COc1ccc(-c2nc3sc4c(c3c(=O)[nH]2)CCCC4)c2ccccc12 | -24.7% (active)
O=C(O)CNC1=C(Cl)C(=O)c2ccccc2C1=O | 122% (inactive)
CN(C)CCC(=O)c1ccc(Cl)cc1 | 113% (inactive) and 110% (inactive)
O=C1Nc2ccccc2SC1c1ccccc1Cl (centres undefined) | 71% (inactive)
C=C(C(N)=O)C(N)C(=O)O (centres undefined) | 104% (inactive)
CC1(C)CC[C@]2(C(N)=O)CC[C@]3(C)C(=CC[C@@H]4[C@@]5(C)C/C(=C/c6cccnc6)C(=O)C(C)(C)[C@@H]5CC[C@]43C)[C@@H]2C1 | -24.7% [100 µM] (active)
COc1ccc(C(O)c2cc3c(N)c(C(=O)Nc4ccc(Cl)cc4)sc3nc2C)cc1 (centres undefined) | -50.1% (active)
O=C(c1c(F)ccc(NS(=O)(=O)N2CC[C@@H](F)C2)c1F)c1c[nH]c2ncc(-c3cnc(C4CC4)nc3)cc12 | 35.6% (inactive)
C=CCn1c(C)nc2cc(Nc3nc(Nc4ccc5nc(C)n(CC=C)c5c4)nc4ccccc34)ccc21 | 84% (inactive)
Cc1ccccc1Cn1cnc2ccc(-c3cc(NC(=O)c4ccc(NC5CCN(C)CC5)cc4)n[nH]3)cc21 | 79.4% (inactive)
NC(N)=NC1CCCCC1 | 94.4% (inactive)
O=C(/C=C/c1ccc(Cl)cc1)c1cccc(Nc2nc(Nc3ccccc3)nc(Nc3ccccc3)n2)c1 | 95.9% (inactive)
